High-throughput results (PubChem)
FBW7 act = human FBW7 E3 ligase activation, primary screen. Q969H0. AlphaScreen FBW7–phospho-cyclin E peptide binding, activator screen. normalized activity (activation), % at 26.1 µM. 0.13% of 650,000 active. AID 1259310; in the data active = normalized activity above about 1.9%;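 also: purified mutant Fbw7 with reduced substrate affinity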
TEAD-YAP inh = TEAD-YAP interaction inhibition; inhibition, % at 9.12 µM; AID 1259422; 1.4% of 640,000 active; HEK-TIYL cells, TEAD-Gal4/YAP UAS-luciferase luminescence; in the data active = inhibition above about 32%;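 also: 0% = median of test compound wells and 100% = reference inhibitor wells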
GPR151 activ = activators of human GPR151. Q8TDV0. 1% of 650,000 active. activation, % at 11.2 µM. PathHunter beta-arrestin GPR151 cells, luminescence; in the data active = activation above about 4.9%;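 also: 0% = median of compound wells and 100% = cells with positive control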
MITF primary = inhibitors of human MITF. AID 1259374. AlphaScreen MITF homodimerization, bead proximity signal. inhibition, % at 2.6 µM. 0.91% of 650,000 active. O75030; in the data active = inhibition above about 50%;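 also: 0% = vehicle wells with protein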
Numbers without * were called inactive; ! = a repeat was not active. Shown are actives, neighbours in structure and some others; about 3.5% of the full set was active somewhere.

SMILES	FBW7 act	TEAD-YAP inh	GPR151 activ	MITF primary
COc1cccc(Nc2nnc(C)c(=O)[nH]2)c1	0	-1	0	13
Cc1ccc(S(=O)(=O)Nc2ccccc2C(=O)Nc2nc(-c3ccccc3)cs2)cc1	0	34*	1	-6
COc1ccc(-c2noc(CN(Cc3c(C)nn(C)c3C)C(C)C)n2)c(OC)c1OC	0	59*	0	0
COc1cccc2c1OC1(CCCCC1)N1N=C(c3ccc(C)o3)CC21 (stereo unspecified)	0	28	-1	-3
c1ccc(-c2nnc3ccc(NCc4cccnc4)nn23)cc1	0	-1	-1	-5
O=C(O)c1cccnc1Nc1ccc([N+](=O)[O-])cc1	0	36*	-6	21
Cc1cc(/C=C2\C(=O)NC(=O)N(c3cccc(F)c3)C2=O)c(C)n1C	0	1	1	55*
CC1(C)CCCC2=C1CC1C(=O)N(c3ccccc3)NC(=O)C1C2 (stereo unspecified)	0	2	-1	0
CC(C)(C)c1ccc(-c2nc(-c3c(F)cccc3F)no2)cc1	0	68*	1	-8
O=C(c1cnc2ccccn12)N1CCC2(CC1)OCCO2	0	-1	0	-2
COc1cc(OC)c(/C=C2/C(=O)Nc3ccccc32)c(OC)c1	0	53*	2	0
C[n+]1c2cc(N)ccc2cc2ccc(N)cc21 (tested in a mixture with another compound)	0	-14	-3	57*
O=C(N/N=C/c1ccc(O)cc1O)c1ccc(I)cc1	0	46*	3	29
COc1cc(C(=O)N2N=C(c3ccccc3)CC2c2ccccc2)cc(OC)c1OC (stereo unspecified)	0	53*	0	-1
C[n+]1c2cc(N)ccc2cc2ccc(N)cc21	0	-1	0	52*!
CCOC(=O)c1sc(NC(=O)c2cccc3ccccc23)nc1C	0	42*	4	-10
COc1ccccc1CCc1nnc(CCC(=O)NC(C)CCCC(C)(C)O)o1 (stereo unspecified)	0	-5	1	10
CCOc1ccc(S(=O)(=O)N2CCCc3ccccc32)c2cccnc12	0	48*	-1	-9
O=C(Nc1ccc(Oc2ccccc2)cc1)c1ccc(F)c(S(=O)(=O)N2CCN(c3cccc(Cl)c3)CC2)c1	0	41*	2	3
CCC(C)(C)NCC(=O)Nc1ccc(OC(F)(F)F)cc1	0	-10	0	3
Clc1ccccc1CSc1nn2cnnc2s1	0	55*	0	-4
Fc1ccccc1N1CCN(CC2CC3C=CC2C3)CC1 (stereo unspecified)	0	-9	1	30
CN(C)S(=O)(=O)c1ccc(C(=O)Nc2ccc(-c3nc4ccccc4[nH]3)cc2)cc1	5.0*	-41	1	-31
CC(=O)Nc1cccc(NC(=O)c2ccc([N+](=O)[O-])cc2Cl)c1	0	0	0	16
COc1ccc(CCNC(=O)c2ccc3nc(Nc4ccc(-n5ccnc5)cc4)sc3c2)cc1	0	62*	2	11
SMILES	FBW7 act	TEAD-YAP inh	GPR151 activ	MITF primary
CCN(CC)C(=O)C1CCCN(c2nc(NCCOc3ccccc3)c3ncn(Cc4ccc(C(F)(F)F)cc4)c3n2)C1 (stereo unspecified)	0	0	0	10
CCOc1ccccc1C1C=C(c2ccc(OC)cc2)Nc2ncnn21 (stereo unspecified)	0	56*	1	4
O=C(Nc1ccc2oc(-c3cccc(F)c3)nc2c1)c1cc([N+](=O)[O-])ccc1Cl	0	37*	0	13
COc1ccc(C)cc1-n1c(C)cn2c3c(=O)n(C)c(=O)n(C)c3nc12	0	45*	1	8
NC(=O)c1ccc(Nc2ncc(Cl)c(-c3ccccc3)n2)cc1	2.6*	-6	0	18
OCCC1CCCCN1c1ccnc2c(-c3cc4ccccc4o3)cnn12 (stereo unspecified)	0	67*	0	-11
O=C(Nc1cccc([N+](=O)[O-])c1)c1cccc(S(=O)(=O)Nc2cccc(F)c2)c1	0	16	0	-16
NC(=O)c1ccc(-c2nc(N)c3ncn(-c4ccccc4)c3n2)cc1	0	55*	0	8
Cc1ccc(-n2c(-c3cccc(F)c3)nn(CC(N)=O)c2=O)nc1	0	8	0	8
O=C(c1csc2ccccc12)N1CCN(S(=O)(=O)c2ccccc2)CC1	0	11	2	-9
